Where “and” joins values, the source holds several entries; their conditions need not be identical. Equal values may be shown once. Results filed as inconclusive are left out. Calls of active or inactive are those of the source. Unless noted, the call rests on the fitted dose curve; in most records, active means well fitted curve in the direction sought with a large enough effect; inconclusive means small, poorly fitted or top-dose-only effect, or another doubt; inactive means no such curve, though single readings can be large; an effect the other way counts as inactive or inconclusive.

Assay [1] is described as follows: qHTS for compounds that reverse cellular toxicity of Amyloid beta (A-beta) peptide in yeast: LOPAC Validation Assay (AID 720559).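 Further: plate controls were DMSO for no effect and equimolar ferric chloride plus clioquinol rescue for full effect.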 The procedure, abridged: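 OD600 growth readout after 48 hr at 30 C; A-beta-toxic yeast plus pinned compounds in medium. Normalization: DMSO = negative, equimolar FeCl3 + clioquinol = positive.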
Assay [2] can be described thus: qHTS for Activators of Parkin Expression: LOPAC Validation Assay (NLuc Reporter) (AID 720572). The procedure, abridged:
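Compound effects on Parkin promoter activity were measured as NanoLuc luminescence after 24 h at 37 C. The neuronal reporter line also carried FLuc, which was read first. LOPAC compounds were tested at 7 concentrations, with normalization to DMSO (0%) and positive control (100%).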

In assay [3] the target is T1, Hexokinase-4 (Homo sapiens) + Glucokinase regulatory protein (Homo sapiens) (UniProt P35557+Q14397). In words: qHTS assay for inhibitors of recombinant human GCK-GKRP interaction: Diaphorase-coupled assay (AID 743205). An outline of the steps:
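Resorufin fluorescence (525/590 nm), read each minute over 30 min, reports GCK activity coupled via G6PDH and diaphorase. Reaction: 10 nM GST-GCK, 10 nM FLAG-GKRP, 5 mM glucose, 0.4 mM ATP, 0.15 mM NADP+, 0.1 mM resazurin.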

The target in assay [4] is T1, Hexokinase-4 (Homo sapiens) + Glucokinase regulatory protein (Homo sapiens). Put plainly: qHTS assay for inhibitors of recombinant human GCK-GKRP interaction: ADP-Glo assay (AID 743206).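 Further: plate controls were DMSO plus enzyme for no effect and no enzyme for full effect.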 An outline of the steps: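 Pin-transferred compounds meet a 15 nM GST-GCK/15 nM FLAG-GKRP/2 uM S6P mix (dispense concentrations). ATP is then added to 0.4 mM final with 5 mM glucose, and the reaction runs 60 min at room temperature. ADP is quantified luminescently.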

The target is the same in assay [5]. Put plainly: qHTS assay for inhibitors of recombinant human GCK-GKRP interaction: HTRF assay (AID 743207).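 Further: 0% = DMSO with GCK present and -100% = DMSO wells lacking GCK.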 The procedure, abridged:
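HTRF read-out (ex 320 nm; 615/665 nm emission) after 60 min RT equilibration of 5 nM GST-GCK, 5 nM FLAG-GKRP, 2 uM S6P, compound and anti-FLAG/anti-GST detection antibodies; signal normalized between DMSO wells with and without GCK.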
(In general: qHTS replaces the single test concentration by a dilution series.)

The nature of assay [6]: qHTS Assay for Identifying Gametocytocidal Compounds (AID 743244).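 Further: on the % scale 0 is the no-effect control and ±100 the full control effect; actives lower the fluorescent signal which means gametocytes are killed.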 Particulars: P. falciparum 3D7 stage III-V gametocytes, alamarBlue, 72 h; max response: stronger effect = lower value. An outline of the steps: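 Late gametocytes (III–V), P. falciparum 3D7; 72 h drug, then 24 h alamarBlue; resazurin reduction read by fluorescence.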
Assay [7] in a line: qHTS profiling of the MIPE4 collection as inhibitors of Plasmodium falciparum (3D7) proliferation (AID 743344; call rule not given here;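 further: scaled between DMSO vehicle wells and 0.29 µM artemisinin as full inhibition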). Particulars: P. falciparum 3D7 in erythrocytes, SYBR Green DNA fluorescence, 72 h; at 28.5 µM (top of the series) unless noted. An outline of the steps:
(§1)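 Parasite DNA was quantified by SYBR Green I fluorescence (ex 485, em 535 nm) after overnight lysis in saponin/Triton buffer at room temperature. Cultures at 0.3% parasitemia and 2.5% hematocrit were first exposed to compound for 72 h at 37 C; signals were normalised to artemisinin (0.29 uM) and vehicle wells.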

A short description of assay [8]: qHTS profiling of the MIPE4 collection as inhibitors of Plasmodium falciparum (DD2) proliferation (AID 743345; call rule not given here). Particulars: P. falciparum Dd2 in erythrocytes, SYBR Green DNA, 72 h; at 28.5 µM (top of the series) unless noted. The procedure, abridged: as §1
Assay [9] is described as follows: qHTS profiling of the MIPE4 collection as inhibitors of Plasmodium falciparum (DD2) proliferation (Rep 2) (AID 743346; call rule not given here). Conditions: P. falciparum Dd2 in erythrocytes, SYBR Green DNA, 72 h; at 28.5 µM (top of the series) unless noted. An outline of the steps: as §1
Assay [10] can be described thus: qHTS assay for small molecule agonists of the antioxidant response element (ARE) signaling pathway measured by Nrf2-dependant transcriptional activity (AID 720636; active means well fitted curve in the direction sought with a large enough effect in the repeat runs; an effect the other way counts as inactive or inconclusive;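 further: HepG2 cells with an ARE-driven luciferase reporter; % of control where 0% means no effect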). An outline of the steps: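 HepG2 ARE-luc reporter line, 1% dialyzed FBS; 6 hr attachment at 37 C, compound pinned in, 16 hr at 37 C/5% CO2; ONE-Glo, 30 min RT, luminescence read.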
Assay [11] is described as follows: qHTS assay for small molecule agonists of the antioxidant response element (ARE) signaling pathway measured by Nrf2-dependant transcriptional activity - cell viability counter screen (AID 720653; active means well fitted curve in the direction sought with a large enough effect in the repeat runs; an effect the other way counts as inactive or inconclusive; further: on the % scale 0 is the no-effect control and ±100 the full control effect). Particulars: ARE-bla HepG2 viability, CellTiter-Glo ATP luminescence, 16 h; max response: stronger effect = lower value. An outline of the steps: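 Cytotoxicity counter screen: intracellular ATP quantified by CellTiter-Glo luminescence in the same ARE-bla HepG2 plates, after 16 h compound exposure and a 2 h beta-lactamase substrate step.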

The nature of assay [12]: qHTS assay for cell viability of HEK293 cells (AID 743288). Further: nearly all actives have a fitted effect of over 50% in size. Further: potency means the concentration at half of the fitted maximal effect. On max response: on the % scale 0 is the no-effect control and ±100 the full control effect. Conditions: ATP luminescence (CellTiter-Glo), 18 h; max response: stronger effect = lower value. The procedure, abridged:
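ATP luminescence (CellTiter-Glo) reports metabolically competent cell number after parental HEK293 cells, 2,000/well, were treated with DMSO-dissolved compounds for 18 h at 37 C; reagent incubation 30 min, room temperature.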

A short description of assay [13]: qHTS assay for cell viability of the p53RE-bla HCT-116 cell line (AID 743292). Further: on the % scale 0 is the no-effect control and ±100 the full control effect; nearly all actives have a fitted effect of over 55% in size. An outline of the steps:
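Luminescent ATP quantitation (CellTiter-Glo) served as the viability read-out; reagent was added after 16 h compound exposure at 37 C and read after 30 min at room temperature. Cells: p53RE-bla HCT-116, 4,000 per well.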

T1 sequence (P35557 whole entry, looked up): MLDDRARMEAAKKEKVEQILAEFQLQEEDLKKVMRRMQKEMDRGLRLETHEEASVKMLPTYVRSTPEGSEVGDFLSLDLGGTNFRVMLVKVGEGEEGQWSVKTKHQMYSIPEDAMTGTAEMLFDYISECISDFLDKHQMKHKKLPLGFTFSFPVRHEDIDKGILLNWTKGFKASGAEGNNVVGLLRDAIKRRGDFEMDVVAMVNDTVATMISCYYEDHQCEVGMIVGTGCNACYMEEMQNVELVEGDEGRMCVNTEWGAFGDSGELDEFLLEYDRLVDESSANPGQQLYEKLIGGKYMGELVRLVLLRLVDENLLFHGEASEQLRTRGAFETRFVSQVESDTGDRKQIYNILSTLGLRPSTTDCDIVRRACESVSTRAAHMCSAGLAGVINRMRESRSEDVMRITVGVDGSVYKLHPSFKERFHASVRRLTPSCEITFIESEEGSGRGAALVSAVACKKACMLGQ
T1 sequence (Q14397 whole entry, looked up): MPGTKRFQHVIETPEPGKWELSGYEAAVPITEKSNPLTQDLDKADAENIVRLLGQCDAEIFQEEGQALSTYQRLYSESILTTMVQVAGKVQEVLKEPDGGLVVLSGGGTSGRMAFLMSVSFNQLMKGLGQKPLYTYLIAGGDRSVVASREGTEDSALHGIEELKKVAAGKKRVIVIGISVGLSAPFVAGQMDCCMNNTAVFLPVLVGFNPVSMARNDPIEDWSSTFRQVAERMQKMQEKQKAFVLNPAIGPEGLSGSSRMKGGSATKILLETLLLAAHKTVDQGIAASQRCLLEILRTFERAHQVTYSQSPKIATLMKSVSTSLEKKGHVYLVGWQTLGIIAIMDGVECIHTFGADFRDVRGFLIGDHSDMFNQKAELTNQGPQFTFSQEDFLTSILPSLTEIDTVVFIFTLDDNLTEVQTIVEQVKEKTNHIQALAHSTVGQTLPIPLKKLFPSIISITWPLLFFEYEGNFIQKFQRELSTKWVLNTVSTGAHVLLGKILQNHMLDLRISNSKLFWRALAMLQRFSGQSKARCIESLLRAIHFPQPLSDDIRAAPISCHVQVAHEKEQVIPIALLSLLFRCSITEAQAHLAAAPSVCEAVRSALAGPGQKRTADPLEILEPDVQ

As to `CC(CCc1ccc(O)cc1)NCCc1ccc(O)c(O)c1` (stereo not given), the call in assay [1] and in assay [2] was inactive. Further, the Potency entry in assay [3], in assay [4] and in assay [5] was “inactive” each time. In addition, the max response in assay [6] is 27.1% (inactive). In [7], the parasite growth, % of DMSO control came out at 52.3%. Also, in assay [8], the parasite growth remaining, % of DMSO control (lower = more inhibition) came to 64.4%. Besides, the parasite growth, % of control (lower = inhibition) in assay [9] was 62.7%.
Take `N[C@@H](Cc1c[nH]c2ccc(O)cc12)C(=O)O`: the result in assay [1], in assay [2] and in assay [10] was inactive. The max response in assay [11] was -3.27% (inactive); in assay [6] it was -0.101% (inactive) and -5.53% (inactive); in [12], 3.87% (inactive). In addition, the Potency result in [3], in [4], in assay [5] and in [13] was “inactive” each time. In [7], this compound gave a parasite growth, % of DMSO control of 101%. Besides, the parasite growth remaining, % of DMSO control (lower = more inhibition) in [8] worked out at 101%. Moreover, the parasite growth, % of control (lower = inhibition) in assay [9] amounted to 132%.
As to `CCOC(=O)c1ncn2c1CN(C)C(=O)c1cc(F)ccc1-2`, the result in assay [1] and in assay [2] was inactive. The Potency result in assay [3], in assay [4] and in [5] was “inactive” throughout. Besides, the max response in [6] was 2.86% (inactive) and 37.5% (inactive).
On to `CN1CCC(=C2c3ccccc3CC(=O)c3sccc32)CC1`, for which the result in [1] and in assay [2] was inactive. Moreover, the Potency result in [3], in [4] and in [5] was “inactive” each time. In assay [7], this compound came in with a parasite growth, % of DMSO control of 13.6%. Also, in assay [8], the parasite growth remaining, % of DMSO control (lower = more inhibition) worked out at 55.5%. Besides, the parasite growth, % of control (lower = inhibition) in assay [9] is 40.5%.
Regarding `CN(CCOc1ccc(NS(C)(=O)=O)cc1)CCc1ccc(NS(C)(=O)=O)cc1`, the max response in assay [6] was 1.01% (inactive). The parasite growth, % of DMSO control in [7] turned out to be 115%. Moreover, the parasite growth remaining, % of DMSO control (lower = more inhibition) in assay [8] came to 89.2%. The parasite growth, % of control (lower = inhibition) in [9] was 119%.
`C[C@](N)(Cc1ccc(O)c(O)c1)C(=O)O`: the result in assay [1], in assay [2] and in assay [10] was inactive. Further, the max response is -0.408% (inactive) in assay [11], 9.51% (inactive) in assay [6] and -5.13% (inactive) in assay [12]. Also, the Potency result in [3], in assay [4], in assay [5] and in [13] was “inactive” throughout. Besides, the parasite growth, % of DMSO control in [7] was found to be 73.9%. Moreover, in assay [8], the parasite growth remaining, % of DMSO control (lower = more inhibition) turned out to be 80%. Also, the parasite growth, % of control (lower = inhibition) in assay [9] is 77.2%.
As for `CN(C)CCCN1c2ccccc2CCc2ccc(Cl)cc21`, the result in assay [1] and in [2] was inactive. Also, the Potency entry in assay [3], in [4] and in assay [5] was “inactive” each time. For the same compound, the parasite growth, % of DMSO control in assay [7] was 19.3%. For the same compound, in assay [8], the parasite growth remaining, % of DMSO control (lower = more inhibition) was 12%. Further, in assay [9], the parasite growth, % of control (lower = inhibition) is 24.6%.
With `O=C(Nc1ccc([N+](=O)[O-])cc1Cl)c1cc(Cl)ccc1O`, the compound was classed as inactive in assay [10]. Also, the Potency result in assay [3], in [4] and in assay [5] was “inactive” each time. For the same compound, in assay [12], the Potency was 7.08 µM (active). The same compound showed a parasite growth, % of DMSO control in assay [7] of 5.14%. Also, the parasite growth remaining, % of DMSO control (lower = more inhibition) in [8] amounted to 6.45%. Also, the parasite growth, % of control (lower = inhibition) in [9] worked out at 6.93%.
In the case of `O=C(c1ccc(F)cc1)C1CCN(CCn2c(=O)[nH]c3ccccc3c2=O)CC1`, the compound was classed as inactive in [1] and in assay [2]. Besides, the Potency result in assay [3], in assay [4] and in assay [5] was “inactive” throughout. In addition, in assay [6], the max response was 7.32% (inactive) and -5.52% (inactive). In assay [7], this compound had a parasite growth, % of DMSO control of 109%. For the same compound, the parasite growth remaining, % of DMSO control (lower = more inhibition) in [8] came out at 19.2%. The parasite growth, % of control (lower = inhibition) in [9] stood at 104%.
Take `CN1CCN(C2=Nc3cc(Cl)ccc3Nc3ccccc32)CC1`: the outcome in [1] and in [2] was inactive. Besides, in assay [6], the max response was -2.07% (inactive) and 20.9% (inactive).
`NC(=O)OCC(COC(N)=O)c1ccccc1`: the result in [1] and in [2] was inactive. For the same compound, the Potency entry in assay [3], in [4] and in assay [5] was “inactive” each time. Further, in assay [6], the max response is 0.706% (inactive) and 21.3% (inactive). The compound further registered a parasite growth, % of DMSO control in assay [7] of 97.2%. In addition, in [8], the parasite growth remaining, % of DMSO control (lower = more inhibition) was found to be 97.8%. For the same compound, the parasite growth, % of control (lower = inhibition) in assay [9] was 95.5%.

For the origin of these results see PubChem BioAssay (NCATS).
